Assay results reported in PubChem BioAssay (EPA / NIEHS).
Where “and” joins values, the source holds several entries; their conditions need not be identical. Equal values may be shown once. More than one record can exist for a structure, and the calls need not agree. Calls of active or inactive are those of the source. The calls were made as follows: active = hit-call score of the fitted dose curve at least 0.9, where 1 is the maximum; inactive = score below 0.9.

Test: ATG_VDRE_CIS: Attagene CIS-FACTORIAL HepG2 Assay for human Vitamin D Receptor Element (VDRE) (AID 2282968)
Conditions: HepG2 VDRE cis-reporter transcription, actives raise or lower the signal
Method: ATG_CIS is a cell-based, multiplexed-readout assay that uses HepG2, a human liver cell line, with measurements taken at 24 hours after chemical dosing in a 24-well plate.ATG_VDRE_CIS is one of 52 assay component(s) measured or calculated from the ATG_CIS assay. It is designed to make measurements of mRNA induction, a form of inducible reporter, as detected with fluorescence intensity signals by Reverse transcription polymerase chain reaction (RT-PCR) and Capillary electrophoresis technology.Data from the assay component ATG_VDRE_CIS was analyzed into 1 assay endpoint. This assay endpoint, ATG_VDRE_CIS, was analyzed with bidirectional fitting relative to DMSO as the negative control and baseline of activity. Using a type of inducible reporter, measures of mRNA for gain or loss-of-signal activity can be used to understand the reporter gene at the transcription factor-level as they relate to the gene VDR. Furthermore, this assay endpoint can be referred to as a primary readout, because this assay has produced multiple assay endpoints where this one serves a reporter gene function. To generalize the intended target to other relatable targets, this assay endpoint is annotated to the nuclear receptor intended target family, where the subfamily is non-steroidal.
Human liver HepG2 cells are transiently transfected with multiple reporter transcription units (MRTUs) in 6-well plates using FuGene 6 reagent (Roche; 3 ml FuGene/1 mg DNA). The MRTU constructs are regulated by a cis-regulating element (promoter). […] A major difference between the CIS and TRANS system is that in CIS activities of endogenous TFs are measured, whereas the TRANS assay evaluates changes in activities of exogenous, chimeric NR-Gal4 proteins. […] At the end of 24 hour incubation, total RNA was isolated using TriZol reagent (Invitrogen). The isolated RNA is then reverse-transcribed using oligo(dT) primer and Mo-MLV reverse transcriptase (Invitrogen) with DNAse I (Ambion) treatment for 30 min. The one-tenth of the produced cDNA was amplified by PCR using Taq DNA polymerase (Invitrogen) and two reporter sequence-specific primers. The PCR products were fluorescently labeled by primer extension with 6-arboxyfluorescein (6-FAM) 5'-labeled reporter sequence-specific primer (2 min at 95 C, 20 s at 68 C and 10 min at 72 C) and these products were digested with 5U of HpaI (New England Biolabs) for 2h at 37 C. The fragments were purified using Qiaquick PCR columns (Qiagen), analyzed on an ABI 3130xL genetic analyzer (Applied Biosystems) with peak positions identified by using a set of X-rhodamine (ROX)-labeled MapMarker1000 molecular weight standards (BioVentures). The raw capillary electrophoresis data was processed using Attagraph software (Attagene).

Compound | outcome | AC50
COC(=O)CC(C(C)=O)C(=O)OC (stereo not given) | inactive | 
C=CC(=O)OCCC(F)(F)C(F)(F)C(F)(F)C(F)(F)C(F)(F)C(F)(F)C(F)(F)C(F)(F)F | inactive | 
CC(O)COc1ccccc1 (stereo not given) | inactive | 
Cc1cc(Cc2cc(C)cc(C(C)(C)C)c2O)c(O)c(C(C)(C)C)c1 | inactive | 
CCc1cccc(CC)c1NC(=O)C(=O)O | inactive | 
O=C(O)C(F)(F)OC(F)(F)C(F)(F)OC(F)(F)C(F)(F)OC(F)(F)C(F)(F)C(F)(F)C(F)(F)F |  | 13.1 µM (active) and 30 µM (active)
CCCCCCCCCCCC[N+](C)(C)CCCCCCCCCCCC |  | 8.42 µM (active)
c1cc[nH]c1 | inactive | 
O=C(NCc1ncc(C(F)(F)F)cc1Cl)c1c(Cl)cccc1Cl | inactive | 
CN(CCO)S(=O)(=O)C(F)(F)C(F)(F)C(F)(F)C(F)(F)C(F)(F)C(F)(F)C(F)(F)C(F)(F)F | inactive | 
CCOC(=O)c1nc(C(Cl)(Cl)Cl)n(-c2ccc(Cl)cc2Cl)n1 | inactive | 
O=C(O)c1cccc(C(=O)O)n1 | inactive | 
Brc1cc(Br)c(Oc2c(Br)cc(Br)c(Br)c2Br)cc1Br | inactive | 
CCCCCC(C)OC(=O)COc1ccc(Cl)c2cccnc12 (stereo not given) | inactive | 
CCO[Si](CCC1CCC2OC2C1)(OCC)OCC (stereo not given) | inactive | 
O=C(C=C(O)C(F)(F)F)C(F)(F)F | inactive | 
CCC(C)c1ccccc1O (stereo not given) | inactive | 74.6 µM (active)
CCCCCCCCCCCCCCCCCC[N+](C)(C)Cc1ccccc1 |  | 50 µM (active)

Compound | outcome | AC50
c1cnc2c(c1)ccc1cccnc12 | inactive | 161 µM (active)
O=CC(F)(F)C(F)(F)C(F)(F)F | inactive | 
Cc1ccc(C)c(S(=O)(=O)O)c1 | inactive | 
O=S(=O)(O)c1ccccc1 | inactive | 
CC=O | inactive | 
C=CC(=C)CC/C=C(\C)CCC=C(C)C |  | 6.84 µM (active)
Brc1ccc(Oc2ccc(Br)cc2Br)cc1 | inactive | 
CCCCc1ccc2ccccc2c1S(=O)(=O)O |  | 6.19 µM (active)
FC(F)(F)C(F)(F)C(F)(F)C(F)(F)I | inactive | 
O=C1OC(=O)c2cc(-c3ccc4c(c3)C(=O)OC4=O)ccc21 | inactive | 
C=C(c1ccc(C(=O)O)cc1)c1cc2c(cc1C)C(C)(C)CCC2(C)C | inactive | 2.11 µM (active)
CC(C)(O)C(=O)c1ccccc1 | inactive | 
Clc1ccc(Nc2nnc(Cc3ccncc3)c3ccccc23)cc1 |  | 7.35 µM (active)
Cc1cc(=O)oc2cc(O)ccc12 | inactive | 36 µM (active)
C=CC(=O)OCC(CO)(COCC(COC(=O)C=C)(COC(=O)C=C)COC(=O)C=C)COC(=O)C=C |  | 0.722 µM (active)
C=CC(C)(CCC=C(C)C)OC(C)=O (stereo not given) | inactive | 
FC1(F)C=CC(F)(F)C1(F)F | inactive | 
OCC(F)(F)C(F)(F)C(F)(F)C(F)(F)C(F)(F)C(F)(F)C(F)(F)C(F)(F)C(F)(F)C(F)(F)C(F)(F)F | inactive | 
